Measurements taken from PubChem BioAssay (NCATS).
Records with an inconclusive call do not appear. A call without a number means that no potency is given here. Values without a mark were called inactive. Calls of active or inactive are those of the source. Calls come from the whole dose curve; as a rule, active = well fitted inhibition curve with a large enough effect; inconclusive = small, poorly fitted or top-dose-only effect; inactive = flat fitted curve, though single readings scatter.

Assay: P-glycoprotein substrates identified in KB-8-5-11 adenocarcinoma cell line, qHTS therapeutic library screen (AID 1346987); note: nearly all actives have a fitted effect of over 65% in size
Details: KB-8-5-11 (P-gp overexpressing) viability, CellTiter-Glo, 72 h; series mostly up to 44.5 µM
Procedure, shortened: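 Luminescence from CellTiter-Glo, read 5 min after addition, quantified survival of KB-8-5-11 (P-gp-overexpressing) cells exposed to compounds for 72 h. AC50 was derived from concentration-response curves.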
Potency is the fitted concentration of half-maximal effect.

Row | Compound | Potency | activity change, negative = cytotoxicity | outcome
1 | COc1ccc(C(=O)O[C@H]2CC(C)=CC[C@@]3(C)[C@@H](OC(C)=O)C[C@@](O)(C(C)C)[C@H]23)cc1 | inactive | – | –
2 | O=C(O)CCC(=O)C(=O)O | inactive | – | –
3 | CCCCCCCCCCCCCC[n+]1ccc(C)cc1 | inactive | – | –
4 | CC1CCC2(C(=O)OC3OC(COC4OC(CO)C(O)C(O)C4O)C(O)C(O)C3O)CCC3(C)C(=CCC4C5(C)CCC(O)C(C)(C(=O)O)C5CCC43C)C2C1(C)O (stereo not drawn) | – | 1.52% [at 9.29 µM] | –
5 | C=C1CCC2[C@@](C)(C=O)CCC[C@]2(C)[C@H]1CC/C(C)=C/CO (stereo partly drawn) | inactive | – | –
6 | CNC(=O)COC(=O)NCCC1CCN(c2cccc(C)n2)CC1 | inactive | – | –
7 | C=CCSSSCC=C | inactive | – | –
8 | C[C@]12CCC[C@](C)(C(=O)O)C1CCC13C=C(CO)C(CCC12)C3 (stereo partly drawn) | inactive | – | –
9 | CC(=O)OCC1=C[C@H](O)[C@@H]2C(C(=O)O)=CO[C@@H](O[C@@H]3O[C@H](CO)[C@@H](O)[C@H](O)[C@H]3O)[C@H]12 | inactive | – | –
10 | CCOC(=O)c1ccnc(CNCC(=O)N(CC)CCN(C)C)c1 | inactive | – | –
11 | Cc1coc2c1CC1OC1(C)CCC1OC1(C)C2 (stereo not drawn) | inactive | – | –
12 | COc1cc2c(Nc3ccc(Cl)c(Cl)c3F)ncnc2cc1OCC1C[C@@H]2CN(C)C[C@@H]2C1 (stereo partly drawn) | 18.4 µM (active) | – | –
13 | C[C@@H]1O[C@@H](O[C@H]2[C@H](O[C@H]3[C@H](O[C@H]4CC[C@@]5(CO)C(CC[C@]6(C)C5CC=C5C7CC(C)(C)C[C@@H](O)[C@]7(C)CC[C@]56C)C4(C)C)O[C@H](C(=O)O)[C@@H](O)[C@@H]3O)OC[C@@H](O)[C@@H]2O)[C@H](O)[C@H](O)[C@H]1O (stereo partly drawn) | – | – | inactive [at 9.29 µM]
14 | CC1CCC2C(C)(C)C(O)CCC2(C)C12Cc1c(O)cc3c(c1O2)CN(C(CCC(N)=O)C(=O)O)C3=O (stereo not drawn) | inactive | – | –
15 | CCOC(=O)c1c(C)nn(-c2cccc([N+](=O)[O-])c2)c1C | inactive | – | –
16 | CC(=O)c1c(O)cc2c(c1C)C(=O)CC(O)C2 (stereo not drawn) | inactive | – | –
17 | COc1ccc(/C=C/C(=O)O[C@@H]2[C@@H](O)[C@H](C)O[C@@H](OC3C4C=COC(O[C@@H]5O[C@H](CO)[C@@H](O)[C@H](O)[C@H]5O)C4C4(CO)OC34)[C@@H]2O)cc1OC (stereo partly drawn) | inactive | – | –

Row | Compound | Potency | activity change, negative = cytotoxicity | outcome
18 | C=C1[C@@H]2[C@H]3OC(=O)C(=C)[C@@H]3CC[C@@](C)(O)[C@@H]2C[C@@H]1O[C@@H]1O[C@H](CO)[C@@H](O)[C@H](O)[C@H]1O | inactive | – | –
19 | O=C(O)Cc1nn(Cc2nc3cc(C(F)(F)F)ccc3s2)c(=O)c2nccnc12 | inactive | – | –
20 | CC/C=C\C[C@H]1C(=O)C=C[C@@H]1CCCCCCCC(=O)O | inactive | – | –
21 | Cc1ccccc1 | inactive | – | –
22 | CC1(C)CC[C@]2(C(=O)O)CC[C@]3(C)C(=CCC4[C@@]5(C)C[C@@H](O)[C@H](O)C(C)(C)C5CC[C@]43C)[C@@H]2[C@@H]1O (stereo partly drawn) | inactive | – | –
23 | CC(=O)OC[C@@]12[C@H](O)C[C@]3(C)C(=CCC4[C@@]5(C)CC[C@H](O[C@@H]6O[C@H](C(=O)O)[C@@H](O[C@@H]7O[C@H](CO)[C@@H](O)[C@H](O)[C@H]7O)[C@H](O)[C@H]6O[C@@H]6O[C@H](CO)[C@@H](O)[C@H](O)[C@H]6O)[C@](C)(CO)C5CC[C@]43C)[C@@H]1CC(C)(C)[C@@H](OC(C)=O)[C@@H]2O (stereo partly drawn) | – | 4.33% [at 9.29 µM] | –
24 | COc1cccc2c1CCC[C@H]2CN(C)CCc1ccc2ccoc2c1 | inactive | – | –
25 | CC1CCCC2OC2C(=O)c2c(O)cc(O)cc2CC(=O)O1 (stereo not drawn) | inactive | – | –
26 | COC1(CC(C)C)NC(=O)C(O)(Cc2ccccc2)NC1=O (stereo not drawn) | inactive | – | –
27 | O=C(c1ccccn1)c1cnn2c(-c3ccncc3)ccnc12 | inactive | – | –
28 | C[C@@H]1CCC2[C@@H](C)[C@@H](O)O[C@@H]3O[C@@]4(C)CC[C@@H]1[C@@]23OO4 (stereo partly drawn) | 10.3 µM (active) | – | –
29 | O=C1NC(Cc2ccc(O)cc2)C(=O)N2CCCC12 (stereo not drawn) | inactive | – | –
30 | COC(=O)C12C(=O)C(C)=C(O)C1(C)C(C)=CC1C34CCC(OC3=O)C(C)(C)C4CCC12C (stereo not drawn) | inactive | – | –
31 | OCc1ccccc1O[C@@H]1O[C@H](CO)[C@@H](O)[C@H](O)[C@H]1O | inactive | – | –
32 | C=CC(C)(CC/C=C(\C)CC/C=C(\C)CC(O)/C=C(\C)C(=O)O)O[C@@H]1O[C@H](CO)[C@@H](O)[C@H](O)[C@H]1O[C@@H]1O[C@H](CO)[C@@H](O)[C@H](O)[C@H]1O (stereo partly drawn) | inactive | – | –
33 | CC/C=C/CC1=C(CCCCCCCC(=O)O)CCC1=O | inactive | – | –
